Assay results taken from PubChem BioAssay AID1159580 (chemical genetic matrix, 2015).
The whole screen tested about 5,500 compounds, of which about 2,000 (36%) were called active. Not shown: some 18% with an inconclusive outcome. Cut-off read from the data, not from the text of the source: active = normalized growth mostly below about 0.91 (no sharp cut-off); inconclusive = no clear call, values can overlap the other calls; inactive = mostly above about 0.92. The list shows a part of the results.

Experiment: chemical genetic growth profiling, strain panel (AID 1159580);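 note: tested at 20 µM; growth read once vehicle control cultures reached saturation at 30 °C; 1 = growth at the plate median or of vehicle wells; lower values mean less growth of the strain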
Details: S. cerevisiae deletion strains, growth OD

Measured: normalized growth

C[C@@H]1CC2C3CCC4=CC(=O)C=C[C@]4(C)[C@@]3(F)[C@@H](O)C[C@]2(C)[C@H]1C(=O)CO (stereo not given in full)
inactive: locus YAL021C, strain ccr4, hits give low values 1 | locus YAL026C, strain drs2, hits give low values 0.998 | locus YAL030W, strain snc1, hits give low values 0.998 | locus YBL061C, strain skt5, hits give low values 0.999 | locus YBR009C, strain hhf1, hits give low values 0.997 | locus YBR023C, strain chs3, hits give low values 0.995 | locus YBR171W, strain sec66, hits give low values 0.986 | locus YBR231C, strain swc5, hits give low values 0.988 | locus YBR279W, strain paf1, hits give low values 0.997 | locus YCL011C, strain gbp2, hits give low values 0.993 | locus YCL016C, strain dcc1, hits give low values 1.01 | locus YCL061C, strain MRC1, hits give low values 0.994 | locus YCL069W, strain vba3, hits give low values 1 | locus YCR088W, strain abp1, hits give low values 0.992 | locus YDL005C, strain med2, hits give low values 0.997 | locus YDL040C, strain nat1, hits give low values 0.996 | locus YDR001C, strain nth1, hits give low values 0.987 | locus YDR069C, strain doa4, hits give low values 0.999 | locus YDR137W, strain rgp1, hits give low values 0.979 | locus YDR159W, strain sac3, hits give low values 0.998 | locus YDR195W, strain ref2 0.965 | locus YDR297W, strain sur2, hits give low values 0.996 | locus YDR334W, strain swr1, hits give low values 1 | locus YDR335W, strain msn5, hits give low values 1 | locus YDR392W, strain spt3, hits give low values 0.976 | locus YEL003W, strain gim4, hits give low values 0.999 | locus YEL037C, strain rad23, hits give low values 1 | locus YEL061C, strain CIN8 (second series), hits give low values 0.996 | locus YER015W, strain faa2, hits give low values 0.999 | locus YER016W, strain bim1, hits give low values 1 | locus YER111C, strain swi4, hits give low values 0.982 | locus YER155C, strain BEM2 (second series), hits give low values 0.994 | locus YFR010W, strain ubp6, hits give low values 0.989 | locus YGL167C, strain pmr1, hits give low values 0.996 | locus YGL173C, strain kem1, hits give low values 0.987 | locus YGL227W, strain vid30, hits give low values 0.989 | locus YGL240W, strain doc1, hits give low values 1 | locus YGL253W, strain hxk2, hits give low values 1.01 | locus YHR013C, strain ard1, hits give low values 1 | locus YHR027C, strain rpn1, hits give low values 0.995 | locus YHR030C, strain SLT2, hits give low values 1.06 | locus YHR079C, strain IRE1, hits give low values 1.05 | locus YHR142W, strain chs7, hits give low values 1.01 | locus YJL092W, strain hpr5, hits give low values 0.998 | locus YJL095W, strain BCK1 (second series), hits give low values 1.01 | locus YJL095W, strain BCK1, hits give low values 0.98 | locus YJL115W, strain asf1, hits give low values 0.996 | locus YJL129C, strain trk1, hits give low values 1.01 | locus YJL154C, strain vps35, hits give low values 0.995 | locus YJL164C, strain tpk1, hits give low values 1.01 | locus YJL166W, strain qcr8, hits give low values 0.998 | locus YJL187C, strain SWE1, hits give low values 0.993 | locus YJR066W, strain TOR1, hits give low values 1.01 | locus YKL160W, strain elf1, hits give low values 1 | locus YKR026C, strain gcn3, hits give low values 0.982 | locus YKR091W, strain srl3, hits give low values 0.996 | locus YLL001W, strain dnm1, hits give low values 0.982 | locus YLL026W, hits give low values 0.988 | locus YLL041C, strain sdh2, hits give low values 0.999 | locus YLR027C, strain aat2, hits give low values 1.01 | locus YLR113W, strain HOG1, hits give low values 0.929 | locus YLR221C, strain rsa3, hits give low values 1.01 | locus YLR258W, strain gsy2, hits give low values 1 | locus YLR262C, strain YPT6 (second series), hits give low values 0.985 | locus YLR320W, strain mms22, hits give low values 0.992 | locus YLR342W, strain FKS1, hits give low values 1 | locus YLR357W, strain rsc2, hits give low values 0.999 | locus YLR370C, strain arc18, hits give low values 0.993 | locus YLR384C, strain iki3, hits give low values 1 | locus YML120C, strain ndi1, hits give low values 1 | locus YMR058W, strain fet3, hits give low values 1 | locus YMR125W, strain sto1, hits give low values 0.983 | locus YMR129W, hits give low values 0.995 | locus YMR205C, strain PFK2, hits give low values 0.973 | locus YMR231W, strain pep5, hits give low values 0.998 | locus YNL071W, strain lat1, hits give low values 0.999 | locus YNL183C, strain NPR1, hits give low values 0.992 | locus YNL209W, strain ssb2, hits give low values 1 | locus YNL248C, strain rpa49, hits give low values 0.999 | locus YNL322C, strain KRE1 (second series), hits give low values 1 | locus YNR049C, strain mso1, hits give low values 0.999 | locus YOR001W, strain rrp6, hits give low values 1.01 | locus YOR070C, strain gyp1, hits give low values 0.997 | locus YOR080W, strain dia2, hits give low values 0.991 | locus YOR083W, strain WHI5, hits give low values 1.01 | locus YOR106W, strain vam3, hits give low values 1.02 | locus YOR231W, strain MKK1, hits give low values 1.05 | locus YOR265W, strain rbl2, hits give low values 1 | locus YOR270C, strain vph1, hits give low values 1.01 | locus YOR290C, strain snf2, hits give low values 1 | locus YPL051W, strain arl3, hits give low values 0.999 | locus YPL078C, strain atp4, hits give low values 1.01 | locus YPL106C, strain sse1, hits give low values 1.01 | locus YPL240C, strain hsp82, hits give low values 0.982 | locus YPL256C, strain CLN2, hits give low values 1.04
